Pf apPOL block – Pf-apPOL inhibitors, biochemical, fluorescence. Recombinant Pf-apPOL, molecular beacon fluorescence, 1.5 h. AID 1794808, 2022. Plasmodium falciparum apicoplast DNA polymerase (apPOL). 0.25% of 210,000 active. inhibition, % at 10 µM
mHTT-CaM PPI inh – mutant huntingtin-calmodulin interaction inhibitors – biochemical, AlphaScreen, primary screen. P42858. AlphaScreen His-mHTT/GST-CaM binding, luminescence. inhibition, % at 15 µM. 3.6% of 190,000 active. AID 1671202, 2021
Each line names hits and unclear results; the compound was inactive in the other large screens; ! = not confirmed by another sample. This is a sample that favours compounds with a hit; in the whole collection about 3.6% have one here. Rule as the data show it: active = inhibition above about 50%; inactive = the rest.

CCOC(=O)c1ccccc1NC(=O)CSc1nnc2ccc(-c3cccnc3)nn12	none
COc1ccc2c(c1)OC(=Cc1ccc(Cl)cc1Cl)C2=O	none
CCc1ccccc1N(CC(=O)Nc1ccc(F)cc1F)S(=O)(=O)c1ccccc1	mHTT-CaM PPI inh 81
CCN1c2cc(C)ccc2-n2cccc2C12CCN(C(=O)Nc1ccc(F)cc1F)CC2	mHTT-CaM PPI inh 51.6
Fc1ccc(-c2csc(Nc3ccc(Oc4ccccc4)cc3)n2)cc1	none
Oc1ccc(C(c2c[nH]c3ccccc23)c2c[nH]c3ccccc23)cc1O	none
O=S(=O)(c1cccn2cnnc12)N(Cc1ccc(F)cc1)c1ccc(F)cc1	none
CCNc1cc(N2CCCC(CCC(=O)N3CCN(C(=O)c4ccco4)CC3)C2)ncn1 (stereo not given)	none
CC(C)(C)n1nc2c(c1NC(=O)CCc1ccccc1)CS(=O)(=O)C2	none
COC(=O)c1ccc(Cl)cc1NC(=O)N1CC2CCCN2c2ccccc21 (stereo not given)	none
COc1ccc(C=C2Oc3c(ccc4c3CN(Cc3ccncc3)CO4)C2=O)c(OC)c1OC	none
CC(C)Oc1cccc(C(=O)Nc2ccc(N3CCCC3)cc2)c1	mHTT-CaM PPI inh 99
Cc1cccc(S(=O)(=O)NC2CCN(c3ccccc3)C2=O)c1 (stereo not given)	Pf apPOL block 59.8
Cc1ccc(NC(=O)CN2CCC3(CC2)N=C(c2ccccc2)C(=O)N3)cc1F	mHTT-CaM PPI inh 55
Cc1ccc(NC(=O)c2cc3ccccc3oc2=O)c(Br)c1	none
CN(C)C(=O)c1ccc2c(c1)N(S(=O)(=O)c1ccccc1F)CC2	none
OC(COCC(c1ccccc1)c1ccccc1)Cn1cnc2ccccc21 (stereo not given)	mHTT-CaM PPI inh 56
Clc1ccccc1-c1nc(N2CCOCC2)c2ccccc2n1	none
CCOc1ccccc1CNC(=O)c1cc2n(n1)CCCN(Cc1ccc(F)cc1)C2=O	none
COc1ccc(OCC(=O)N2CCC3(CC2)Nc2cccnc2NC3=NC(C)(C)C)cc1	none
Cc1ccc(NC(=O)C(=O)NCCc2ccc(Cl)cc2)cc1Cl	none
C(=Nc1ccc(Nc2ccccc2)cc1)c1ccccc1	mHTT-CaM PPI inh 86
CC(C)C1C(=O)N(Cc2cn(CCC3OCCCO3)nn2)CCS(=O)(=O)N1Cc1ccc(-c2ccc(Cl)c(Cl)c2)cc1 (stereo not given)	mHTT-CaM PPI inh 74
Cc1ccc(CCNC(=O)c2csc3c2CCC(C)C3)cc1 (stereo not given)	none
O=C(Cc1cccs1)NCCOc1ccc2nnc(-c3ccc(F)cc3)n2n1	none
COc1cc(CN2CCCCCCC2)cc(OC)c1O	mHTT-CaM PPI inh 72
Cc1ccc2c(C(=O)NCc3ccccc3Cl)cc(NC(=O)C(C)C)cc2n1	mHTT-CaM PPI inh 58
O=C(/C=C1\Sc2ccccc2N(Cc2ccc(F)cc2)C1=O)NCCc1ccccc1	none
CC1(C)C(=O)NCCN1C(=O)c1cccc(Br)c1	none
O=C(Nc1ccc(N2CCCC2)cc1)c1ccc(Br)o1	mHTT-CaM PPI inh 62
Cc1ccc(NC(=O)N2CCC(c3nc(C(=O)N4CCCC4)c(C)o3)CC2)c(C)c1	none
c1ccc(Nc2nc(-c3cccnc3)cs2)nc1	none
CCN(CC)c1ccc(/C=C2\N=C(c3cccc([N+](=O)[O-])c3)OC2=O)cc1	none
CC(C)n1cc2cc(C(=O)N3CCN(Cc4ccc5c(c4)OCO5)CC3)sc2c1	mHTT-CaM PPI inh 65
CC(=O)NC(c1ccc(Cl)cc1)c1cc([N+](=O)[O-])c2cccnc2c1O (stereo not given)	mHTT-CaM PPI inh 100
Cc1csc(=Nc2ccccc2)n1CC(=O)c1ccc(Cl)cc1	none
Clc1cccc(CN2CCCCCCC2)c1	none
Cc1cccc(-n2ccnc2SCC(=O)Nc2cccc(C(F)(F)F)c2)c1C	none
CC(C)C(C(=O)Nc1cccc(C(F)(F)F)c1)N1C(=O)c2ccccc2C1=O (stereo not given)	none
O=C(Cn1cnc([N+](=O)[O-])n1)Nc1cc(Oc2ccc(F)cc2)cc([N+](=O)[O-])c1	none
OC(COc1ccc(C23CC4CC(CC(C4)C2)C3)cc1)C[N+]1(Cc2ccccc2)CCOCC1 (stereo not given)	mHTT-CaM PPI inh 100
Cc1cccc(CNC(=O)C2CCN(c3cncnc3N3CCCC3)CC2)c1	none
COc1ccccc1CNC(=O)CCC1CCCN(C(=O)Nc2ccc(Cl)cc2)C1 (stereo not given)	none
O=C(CS(=O)(=O)Cc1ccccc1)Nc1nnc(-c2ccccc2Cl)o1	none
O=C1C=CC(=NS(=O)(=O)c2ccc(Cl)cc2)c2ccccc21	mHTT-CaM PPI inh 98
COc1ccc(O)c(C2=NC3(CCN(C(C)C)CC3)NC(c3ccccc3O)C2)c1 (stereo not given)	none
COc1ccc(NCC(=O)N2c3ccccc3Sc3ccccc32)cc1	mHTT-CaM PPI inh 60
COc1cccc(-c2sc3ccccc3c2-c2ccc(OCc3cccc(OC)c3OC)cc2)c1	none
CCC(=O)N1CCc2cc(N3CC(C(=O)NCc4cccs4)CC3=O)ccc21 (stereo not given)	none
COC(=O)C1CN(CCc2ccccc2)CCS(=O)(=O)N1Cc1ccc(C(F)(F)F)cc1 (stereo not given)	mHTT-CaM PPI inh 77
CCCn1c(C(=O)NCC2CCCO2)cc2sc(Br)cc21 (stereo not given)	mHTT-CaM PPI inh 60
COc1ccc(CCNC(=O)CCN2N=C(c3ccccc3)CCC2=O)cc1OC	none
O=C(c1ccc(F)cc1)N1CCC(CCNS(=O)(=O)c2cccc3nsnc23)CC1	none
CCOc1ccccc1C(=O)N1CCC2(CC1)Nc1ccccc1-n1cccc12	none
CC(=O)n1c2c(c3ccccc31)OC(N)=C(C#N)C2c1ccc(F)cc1 (stereo not given)	none
CCCCC[C@@H](C)N1C[C@H](COCc2ccccc2)Oc2cc(N3CC[C@H](O)C3)ccc2S1(=O)=O	mHTT-CaM PPI inh 77.7
Nc1cccc(NC(=O)c2cc(F)c(F)cc2Cl)c1	none
COc1ccc(C=C2Oc3c(CN4CCOCC4)c(O)cc(C)c3C2=O)cc1OC	none
CCCCC[C@H](C)N1C[C@H](COCc2ccccc2)Oc2cc(N3CCC[C@H]3CO)ccc2S1(=O)=O	none
O=C1C(=O)N(Cc2ccc(Cl)cc2)c2ccc(S(=O)(=O)N3CCOCC3)cc21	mHTT-CaM PPI inh 92
Cc1ccc(C2C(C#N)=C(N)OC3=C2C(=O)CCC3)o1 (stereo not given)	none
CC1=NN(C(=O)CCc2ccccc2)C(O)(c2ccc(Br)cc2)C1 (stereo not given)	mHTT-CaM PPI inh 54
CCOC(=O)/C=C1\CN(Cc2ccc(OC)cc2)S(=O)(=O)c2ccc(C(F)(F)F)cc21	Pf apPOL block 77.7, mHTT-CaM PPI inh 53.0
CCc1cccc(NC(=O)C2CCN(c3cc(=O)n(C)c(=O)n3C)CC2)c1	mHTT-CaM PPI inh 66
COc1cc(OC)c2c(-c3ccccc3)cc(=O)oc2c1C(CCN1CCN(c2ccccc2)CC1)c1ccc(N(C)C)cc1 (stereo not given)	mHTT-CaM PPI inh 69
Cc1ccc(NC(=O)COc2ccccc2C)c(C(=O)O)c1	none
COc1ccc(S(=O)(=O)N2CCN(c3ccc(N4CCCC4)nn3)CC2)cc1Cl	mHTT-CaM PPI inh 72.2
CCN1CCN(C/C=C/c2ccccc2[N+](=O)[O-])CC1	none
CCN(CCCNC(=O)c1cn(C)c(=O)c2c1c1ccccc1n2C)c1cccc(C)c1	none

High-throughput results: PubChem BioAssay, University of Kansas High Throughput Screening Laboratory
